Source: publication PMC5540273 (PLoS ONE, 2017)
Several values for one entry are separate records, joined by “and”; a condition that tells them apart may be missing. Equal entries are not always repeated. Where two headings read alike, the source gives them in different places.

Columns and labels:
[1] = tested on: HIPK2; settings: concentration: 1 μM, replicates: in singlicate, n = 1
[2] = tested on: HIPK3; settings: concentration: 1 μM, replicates: in singlicate, n = 1
[3] = tested on: HIPK4; settings: concentration: 1 μM, replicates: in singlicate, n = 1
[4] = tested on: HPK1; settings: concentration: 1 μM, replicates: in singlicate, n = 1
[5] = tested on: HUNK; settings: concentration: 1 μM, replicates: in singlicate, n = 1
[6] = tested on: ICK; settings: concentration: 1 μM, replicates: in singlicate, n = 1
[7] = tested on: IGF1R; settings: concentration: 1 μM, replicates: in singlicate; n = 1
[8] = tested on: T1, IKK-alpha; settings: concentration: 1 μM, replicates: in singlicate, n = 1
T1 construct: gene CHUK

[9] = tested on: T2, IKK-beta; settings: concentration: 1 μM, replicates: in singlicate; n = 1
T2 construct: gene IKBKB

[10] = tested on: T3, IKK-epsilon; settings: concentration: 1 μM, replicates: in singlicate, n = 1
T3 construct: gene IKBKE

[11] = tested on: INSRR; settings: concentration: 1 μM, replicates: in singlicate, n = 1
[12] = tested on: INSR; settings: concentration: 1 μM, replicates: in singlicate, n = 1
[13] = tested on: IRAK1; settings: concentration: 1 μM, replicates: in singlicate, n = 1
[14] = tested on: IRAK3; settings: concentration: 1 μM, replicates: in singlicate; n = 1
[15] = tested on: IRAK4; settings: concentration: 1 μM, replicates: in singlicate, n = 1
[16] = tested on: ITK; settings: concentration: 1 μM, replicates: in singlicate, n = 1
[17] = tested on: JAK1(JH1domain-catalytic); settings: concentration: 1 μM, replicates: in singlicate, n = 1
[18] = tested on: JAK1(JH2domain-pseudokinase); settings: concentration: 1 μM, replicates: in singlicate, n = 1
[19] = tested on: JAK2(JH1domain-catalytic); settings: concentration: 1 μM, replicates: in singlicate, n = 1
[20] = tested on: JAK3(JH1domain-catalytic); settings: concentration: 1 μM, replicates: in singlicate; n = 1
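Also: KINOMEscan kinase panel screen.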

Which results are given for `Fc1cccc(COc2ccc(Nc3ncnc4nn5ccccc5c34)cc2Cl)c1` [GW689066]?
%Inh [1]: 0%; %Inh [2]: 0%; %Inh [3]: 0%; %Inh [4]: 22%; %Inh [5]: 28%; %Inh [6]: 0%; %Inh [7]: 0%; %Inh [8]: 11%; %Inh [9]: 0%; %Inh [10]: 0%; %Inh [11]: 0%; %Inh [12]: 8%; %Inh [13]: 8%; %Inh [14]: 0%; %Inh [15]: 0%; %Inh [16]: 3%; %Inh [17]: 2%; %Inh [18]: 0%; %Inh [19]: 0%; %Inh [20]: 0%

With `Cc1ccc(NC(=O)c2cccc(C#N)c2)cc1-c1ccc(C(=O)Nc2ccncc2)cc1` [GSK1398463] as the compound, how does the “%Inh” value [1] read?
The value was 0%.

What about the “%Inh” value [2] of the same compound?
The value was 8%.

What about the “%Inh” value [3] of the same compound?
Its value is 0%.

What about the “%Inh” value [4] of the same compound?
The value was 40%.

What about the “%Inh” value [5] of the same compound?
Its value is 0%.

And the “%Inh” value [6]?
The value was 35%.

What about the “%Inh” value [7] of the same compound?
The value was 14%.

And the “%Inh” value [8]?
The value was 32%.

What about the “%Inh” value [9] of the same compound?
The value was 36%.

And the “%Inh” value [10]?
The value was 15%.

What about the “%Inh” value [11] of the same compound?
The value was 2%.

And the “%Inh” value [12]?
Its value is 6%.

What about the “%Inh” value [13] of the same compound?
The value was 24%.

What about the “%Inh” value [14] of the same compound?
The value was 9%.

And the “%Inh” value [15]?
The value was 21%.

And the “%Inh” value [16]?
The value was 16%.

What about the “%Inh” value [17] of the same compound?
The value was 3%.

And the “%Inh” value [18]?
Its value is 6%.

And the “%Inh” value [19]?
The value was 39%.

What about the “%Inh” value [20] of the same compound?
The value was 0%.

Which “%Inh” value [1] does the source give for `Cl.c1ccc(Cn2ncc3cc(Nc4ncnc5ccccc45)ccc32)cc1` [GW273749] here?
Its value is 0%.

What about the “%Inh” value [2] of the same compound?
Its value is 0%.

And the “%Inh” value [3]?
Its value is 0%.

What about the “%Inh” value [4] of the same compound?
Its value is 20%.

What about the “%Inh” value [5] of the same compound?
Its value is 0%.

What about the “%Inh” value [6] of the same compound?
Its value is 0%.

And the “%Inh” value [7]?
Its value is 0%.

What about the “%Inh” value [8] of the same compound?
The value was 0%.

And the “%Inh” value [9]?
The value was 31%.

What about the “%Inh” value [10] of the same compound?
The value was 24%.

What about the “%Inh” value [11] of the same compound?
The value was 0%.

What about the “%Inh” value [12] of the same compound?
The value was 3%.

And the “%Inh” value [13]?
The value was 0%.

What about the “%Inh” value [14] of the same compound?
The value was 0%.

And the “%Inh” value [15]?
The value was 9%.

And the “%Inh” value [16]?
The value was 0%.

What about the “%Inh” value [17] of the same compound?
The value was 8%.

And the “%Inh” value [18]?
Its value is 0%.

What about the “%Inh” value [19] of the same compound?
Its value is 11%.

What about the “%Inh” value [20] of the same compound?
The value was 0%.

Which results are given for `CN1c2ccc(-c3ccc(C(=O)NCCO)cc3)cc2-c2[nH]ncc2S1(=O)=O`?
%Inh [1]: 52%; %Inh [2]: 39%; %Inh [3]: 16%; %Inh [4]: 22%; %Inh [5]: 0%; %Inh [6]: 0%; %Inh [7]: 7%; %Inh [8]: 0%; %Inh [9]: 0%; %Inh [10]: 31%; %Inh [11]: 0%; %Inh [12]: 0%; %Inh [13]: 14%; %Inh [14]: 44%; %Inh [15]: 0%; %Inh [16]: 12%; %Inh [17]: 5%; %Inh [18]: 35%; %Inh [19]: 13%; %Inh [20]: 97.2%

Which results are given for `Cl.Cl.c1ccc(-c2cc3ccncc3cc2OC2CCNCC2)cc1` [GSK1122999]?
%Inh [1]: 0%; %Inh [2]: 20%; %Inh [3]: 0%; %Inh [4]: 51%; %Inh [5]: 27%; %Inh [6]: 0%; %Inh [7]: 0%; %Inh [8]: 72%; %Inh [9]: 98.7%; %Inh [10]: 9%; %Inh [11]: 0%; %Inh [12]: 0%; %Inh [13]: 56%; %Inh [14]: 24%; %Inh [15]: 1%; %Inh [16]: 11%; %Inh [17]: 22%; %Inh [18]: 0%; %Inh [19]: 8%; %Inh [20]: 0%

What does the source list for `CCc1nc(-c2cccc(C)c2)c(-c2ccnc(NC(=O)c3ccccc3)c2)s1`?
%Inh [1]: 9%; %Inh [2]: 0%; %Inh [3]: 0%; %Inh [4]: 0%; %Inh [5]: 0%; %Inh [6]: 59%; %Inh [7]: 2%; %Inh [8]: 0%; %Inh [9]: 0%; %Inh [10]: 100%; %Inh [11]: 0%; %Inh [12]: 29%; %Inh [13]: 14%; %Inh [14]: 1%; %Inh [15]: 6%; %Inh [16]: 16%; %Inh [17]: 22%; %Inh [18]: 3%; %Inh [19]: 19%; %Inh [20]: 8%

For `COc1ccc(-c2nc3n(c2-c2ccncc2)CCC3)cc1` [SKF-104493], which “%Inh” value ([1]; 1 µM) is on record?
The value was 11% and 0%.

And the “%Inh” value ([2]; 1 µM)?
The value was 0% and 17%.

And the “%Inh” value ([3]; 1 µM)?
The value was 2% and 0%.

What about the “%Inh” value ([4]; 1 µM) of the same compound?
Its value is 17% and 0%.

What about the “%Inh” value ([5]; 1 µM) of the same compound?
Its value is 35% and 0%.

And the “%Inh” value ([6]; 1 µM)?
The value was 32% and 10%.

And the “%Inh” value [7]?
Its value is 0%.

What about the “%Inh” value ([8]; 1 µM) of the same compound?
Its value is 1% and 0%.

And the “%Inh” value [9]?
The value was 0%.

And the “%Inh” value ([10]; 1 µM)?
Its value is 0% and 20%.

What about the “%Inh” value ([11]; 1 µM) of the same compound?
The value was 1% and 0%.

What about the “%Inh” value ([12]; 1 µM) of the same compound?
Its value is 5% and 0%.

What about the “%Inh” value ([13]; 1 µM) of the same compound?
The value was 12% and 0%.

And the “%Inh” value [14]?
The value was 0%.

What about the “%Inh” value ([15]; 1 µM) of the same compound?
The value was 0% and 2%.

And the “%Inh” value ([16]; 1 µM)?
The value was 0% and 1%.

What about the “%Inh” value ([17]; 1 µM) of the same compound?
Its value is 0% and 9%.

And the “%Inh” value ([18]; 1 µM)?
The value was 43% and 41%.

And the “%Inh” value ([19]; 1 µM)?
Its value is 11% and 0%.

What about the “%Inh” value [20] of the same compound?
The value was 0%.

With `COc1ccc(Nc2nccc(N3CCC(NC(=O)Nc4ccc5c(c4)OCO5)C3)n2)cc1` (centres unmarked) [GSK1379745] as the compound, how does the “%Inh” value [1] read?
Its value is 0%.

What about the “%Inh” value [2] of the same compound?
Its value is 23%.

And the “%Inh” value [3]?
Its value is 9%.

What about the “%Inh” value [4] of the same compound?
Its value is 67%.

And the “%Inh” value [5]?
The value was 11%.

What about the “%Inh” value [6] of the same compound?
Its value is 0%.

What about the “%Inh” value [7] of the same compound?
Its value is 0%.

What about the “%Inh” value [8] of the same compound?
Its value is 7%.

What about the “%Inh” value [9] of the same compound?
The value was 9%.

What about the “%Inh” value [10] of the same compound?
The value was 12%.

What about the “%Inh” value [11] of the same compound?
Its value is 0%.

And the “%Inh” value [12]?
Its value is 0%.

And the “%Inh” value [13]?
Its value is 11%.

And the “%Inh” value [14]?
Its value is 11%.

And the “%Inh” value [15]?
Its value is 6%.

What about the “%Inh” value [16] of the same compound?
The value was 6%.

And the “%Inh” value [17]?
Its value is 0%.

What about the “%Inh” value [18] of the same compound?
The value was 0%.

What about the “%Inh” value [19] of the same compound?
Its value is 19%.

What about the “%Inh” value [20] of the same compound?
The value was 0%.

For `Nc1nc(-c2ccc3c(N)n[nH]c3c2)cc(N2CCCCC2)n1` [GSK2228768], which “%Inh” value [1] is on record?
The value was 0%.

What about the “%Inh” value [2] of the same compound?
Its value is 0%.

And the “%Inh” value [3]?
Its value is 0%.

And the “%Inh” value [4]?
The value was 32%.

And the “%Inh” value [5]?
The value was 0%.

What about the “%Inh” value [6] of the same compound?
Its value is 0%.

What about the “%Inh” value [7] of the same compound?
Its value is 0%.

And the “%Inh” value [8]?
The value was 0%.

What about the “%Inh” value [9] of the same compound?
Its value is 0%.

And the “%Inh” value [10]?
Its value is 29%.

What about the “%Inh” value [11] of the same compound?
Its value is 0%.

What about the “%Inh” value [12] of the same compound?
Its value is 1%.

What about the “%Inh” value [13] of the same compound?
Its value is 0%.

What about the “%Inh” value [14] of the same compound?
The value was 0%.

What about the “%Inh” value [15] of the same compound?
The value was 9%.

And the “%Inh” value [16]?
Its value is 18%.

And the “%Inh” value [17]?
Its value is 0%.

What about the “%Inh” value [18] of the same compound?
Its value is 0%.

What about the “%Inh” value [19] of the same compound?
The value was 0%.

And the “%Inh” value [20]?
The value was 0%.

Which results are given for `CS(=O)(=O)CCNCc1ccc(-c2ccc3ncnc(Nc4ccc(OCc5ccccc5)c(Cl)c4)c3c2)o1.Cl` [GW574783]?
%Inh [1]: 13%; %Inh [2]: 18%; %Inh [3]: 18%; %Inh [4]: 22%; %Inh [5]: 14%; %Inh [6]: 0%; %Inh [7]: 13%; %Inh [8]: 0%; %Inh [9]: 0%; %Inh [10]: 7%; %Inh [11]: 24%; %Inh [12]: 7%; %Inh [13]: 0%; %Inh [14]: 12%; %Inh [15]: 0%; %Inh [16]: 0%; %Inh [17]: 9%; %Inh [18]: 0%; %Inh [19]: 14%; %Inh [20]: 0%
